SMN2 splice enh – qHTS Assay for Enhancers of SMN2 Splice Variant Expression; Potency, µM (series often up to 46.1 µM), for inactives: top-dose activity change, positive = activation, usual class: activators; actives 2.8% (n = 210,000); HEK293 SMN2-luciferase splicing reporter, luminescence, 30-36 h; AID 1458, 2008; further: % of control where 0% means no effect; nearly all actives have a fitted effect of over 55% in size
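HEK293 cells carry an SMN2 minigene-luciferase reporter in which exon 7 inclusion puts luciferase in frame. Cells were seeded at 2000 cells/well, attached for 10-12 hours, then exposed to compounds for 30-36 hours at 37C before ONE-Glo luminescence.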
ELG1 DNA repair – qHTS screen for small molecules that inhibit ELG1-dependent DNA repair in human embryonic kidney (HEK293T) cells expressing luciferase-tagged ELG1. HEK293T ELG1-luciferase reporter, luminescence, 16 h; DNA damage induced by 5-fluorouridine. Potency, µM (titrated, usually from 46.1 µM), without a hit: top-dose activity change, negative = inhibition, most hits filed as inhibitors. actives 2.3% (n = 330,000). AID 504467, 2011; further: on the % scale 0 is the no-effect control and ±100 the full control effect; nearly all actives have a fitted effect of over 55% in size
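Quantitative HTS, concentration-response format. 2,000 cells/well co-treated with 5-fluorouridine and compound, 16 hr in 5% CO2 at 37 °C; ONE-Glo luminescence read after 30 min.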
ELG1 genotoxic – qHTS screen for small molecules that induce genotoxicity in human embryonic kidney (HEK293T) cells expressing luciferase-tagged ELG1; HEK293T ELG1-luciferase reporter, luminescence, 16 h; Potency, µM (titrated, usually from 46 µM), without a hit: top-dose activity change, positive = activation, usual class: activators; actives 1.3% (n = 330,000); AID 504466, 2011; further: % of control where 0% means no effect; nearly all actives have a fitted effect of over 60% in size
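Step 1: seed 2,000 HEK293T ELG1-luciferase cells per well. Step 2: add compound or DMSO, incubate 16 hr at 37 °C. Step 3: ONE-Glo, 30 min at room temperature, read luminescence.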
Rab9 promoter act – qHTS Assay for Rab9 Promoter Activators; Huh7 Rab9 promoter-luciferase reporter, luminescence, 24 h; Potency, µM (doses to about 9.22 µM), for the others: at the highest dose activation, negative = inhibition, most hits filed as activators; AID 485297, 2010; actives 2.8% (n = 320,000); further: % of control where 0% means no effect; nearly all actives have a fitted effect of over 60% in size
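Huh7 cells stably carrying Rab9 promoter–luciferase reporter, plated 1500 cells/well, compound added after 2 h and incubated 24 h at 37 °C; luciferase luminescence then read after 10 min with detection reagent.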
FLuc modulator – qHTS profiling assay for firefly luciferase inhibitor/activator using purifed enzyme and Km concentrations of substrates (counterscreen for miR-21 project); purified FLuc, Km substrates, luminescence inhibition; Potency, µM (top dose mostly 57.5 µM), for the others: at the highest dose activity change, negative = inhibition, hits mostly inhibitors; actives 6.9% (n = 360,000); AID 588342, 2011;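 further: plate controls were vehicle for no effect and reference inhibitor for full effect; nearly all actives have a fitted effect of over 55% in size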
Target sequence (P08659 whole entry, looked up): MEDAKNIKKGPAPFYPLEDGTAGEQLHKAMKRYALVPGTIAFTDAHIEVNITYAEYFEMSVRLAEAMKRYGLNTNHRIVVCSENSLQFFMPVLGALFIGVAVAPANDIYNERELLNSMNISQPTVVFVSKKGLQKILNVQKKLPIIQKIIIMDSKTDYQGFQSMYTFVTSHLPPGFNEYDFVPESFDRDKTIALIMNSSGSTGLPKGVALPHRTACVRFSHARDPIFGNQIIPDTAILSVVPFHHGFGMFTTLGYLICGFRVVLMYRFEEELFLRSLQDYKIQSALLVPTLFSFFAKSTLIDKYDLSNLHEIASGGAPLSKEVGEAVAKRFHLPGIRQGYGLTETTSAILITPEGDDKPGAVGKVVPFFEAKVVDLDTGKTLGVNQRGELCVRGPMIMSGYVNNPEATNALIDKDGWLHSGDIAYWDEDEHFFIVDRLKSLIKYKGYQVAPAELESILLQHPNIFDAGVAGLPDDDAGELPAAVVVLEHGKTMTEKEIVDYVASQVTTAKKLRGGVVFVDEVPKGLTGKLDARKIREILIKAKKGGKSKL
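Purified P. pyralis luciferase, 10 nM final, with Km-level 10 uM D-luciferin and 10 uM ATP in 50 mM Tris acetate pH 7.5, 10 mM Mg acetate, 0.01% Tween-20, 0.05% BSA; 6-point qHTS titration about 60 µM downward; luminescence read.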
NPC1 promoter act – qHTS Assay for NPC1 Promoter Activators. actives 2.4% (n = 320,000). AID 485313, 2010. Potency, µM (top dose mostly 9.22 µM), for the others: at the top dose activation, most hits filed as activators. Huh7 NPC1 promoter luciferase reporter, 24 h; further: % of control where 0% means no effect; nearly all actives have a fitted effect of over 60% in size
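Huh7 cells stably carrying NPC1 promoter–luciferase, plated in Opti-MEM with 10% FBS for 2 h, were exposed to compound in DMSO for 24 h at 37 °C; luciferase reagent was added for 10 min and luminescence read.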
Active calls of the source: *; ? = inconclusive; / = no result shown; [ ] = remark or other dose. Rows were chosen to be rich in hits. Some 9.3% of all compounds tested hit in one or more screens of this group. The call rests on the fitted dose curve; in most records, active means well fitted curve in the direction sought with a large enough effect; inconclusive means small, poorly fitted or top-dose-only effect, or another doubt; inactive means no such curve, though single readings can be large; an effect the other way counts as inactive or inconclusive. Potency means the concentration at half of the fitted maximal effect.

SMILES	SMN2 splice enh	ELG1 DNA repair	ELG1 genotoxic	Rab9 promoter act	FLuc modulator	NPC1 promoter act
COc1ccc(/C=N\NC(=O)CC(=O)Nc2cccc(Cl)c2)cc1OC	-21%	3%	4%	-2%	-11%	-4%
CC(=O)N1CCC2(CCN(Cc3cc(C(F)(F)F)cc(C(F)(F)F)c3)CC2)CC1	-13%	/	/	/	/	/
Cc1cc(C)n2ncc(C(=O)NC3CCCCC3)c2n1	/	-1%	1%	4%	-2%	-5%
Cc1ccc(C(c2cc(Cl)c3cccnc3c2O)N2CCN(C)CC2)cc1 (stereo unspecified)	/	16µM*	-7%	14%	-3%	-8%
Cc1cccc(Cn2c(SCc3ccc(C(=O)NCc4ccccc4)cc3)nc3cccnc32)c1	/	/	/	/	2%	/
CCCCNC(=O)CSc1nc(N)c(C(=O)Nc2ccc(OC)cc2)s1	/	10%	10%	28%	17µM*	26%
Cc1cc(/C(N)=N/OC(=O)Nc2ccccc2)no1	/	?	9%	?	?	23%
Cc1ccnc2c1ccc1c(C)ccnc12	/	2.3µM*	?	-15%	-19%	-14%
Cc1ccc(S(=O)(=O)Nc2cccc(-c3cn4ccsc4n3)c2)cc1	?	?	-6%	-9%	?	-16%
CCOc1cc(CNC(=O)c2ccc(NC(=O)c3nsc4ccccc34)cc2)ccc1OC	/	/	/	/	3µM*	/
Cn1cccc1/C=N/n1c(-c2ccccc2)n[nH]c1=S	-14%	1%	-1%	1%	-1%	1%
Cc1nc(N2N=C(c3ccc(Cl)cc3)CC2c2ccco2)sc1C(=O)N(C)C (stereo unspecified)	10%	?	1%	2%	15µM*	-1%
COc1ccc(NC(=O)COC(=O)CCNS(=O)(=O)c2ccc(Cl)cc2)cc1	/	-2%	-1%	0%	1%	-3%
CC(=O)Nc1cnc(NC(=O)c2cccc(F)c2)cc1C	11µM*	?	15µM*	2.8µM*	30µM*	1.6µM*
CCCOc1ccc(OCCSc2nnc(N)s2)cc1	?	?	13µM*	?	4.8µM*	?
Cc1ccc(NC(=O)Nc2ccc3c(c2)nc(C)n3C)cc1C	/	?	?	0.63µM*	2.7µM*	1.3µM*
CCCOC(=O)CSc1nnc2ccc3ccccc3n12	/	/	/	/	9.5µM*	/
COc1ccc(C)cc1NC(=O)Nc1ccc(C(=O)N2CCCC2)cc1	/	?	18%	29%	13µM*	23%
Cc1nc2cc(NC(=O)Nc3cccc4ccccc34)ccc2n1C	4µM*	?	?	0.89µM*	0.95µM*	3.2µM*
Cc1ccc(-n2c(Cl)c(Cl)nc(Cl)c2=O)cc1	-111%	6.5µM*	-20%	-44%	-12%	-31%
Cc1cccc(OCCCn2c(CO)nc3ccccc32)c1	/	?	5%	?	13µM*	21%
CCn1nc(C(=O)Nc2ccc(S(=O)(=O)Nc3ncccn3)cc2)c2ccccc2c1=O	32%	?	10%	2%	-7%	1%
O=C(O)c1ccc(-c2nnc(-c3ccccc3)o2)cc1	/	?	?	?	5.4µM*	0.32µM*
O=C(COc1ccc(Br)cc1)N(CCO)CCO	/	8%	-1%	-7%	-4%	-9%
CCCCOc1ccc(C2=NC(c3cccs3)=Nc3ccc(OC)cc3N2)cc1	17%	/	/	/	3%	/
SMILES	SMN2 splice enh	ELG1 DNA repair	ELG1 genotoxic	Rab9 promoter act	FLuc modulator	NPC1 promoter act
O=C1/C(=C/c2ccccc2)CCC1C1CCCC1 (stereo unspecified)	3%	?	?	25%	1.2µM*	20%
COc1cc(C2C(C#N)=C(N)Oc3cc(N(C)C)ccc32)cc2c1OCO2 (stereo unspecified)	-20%	11%	14%	-20%	-1%	-12%
CCOc1ccc(-c2cn3c(n2)sc2cc(C(=O)NCCCN4CCCCCC4)ccc23)cc1	/	/	/	/	-3%	/
Oc1c(Cl)cc(Cl)cc1C=Nc1ccc2c(c1)OCCO2	/	?	15%	-7%	27µM*	0%
O=c1cc(NCc2ccco2)[nH]c(=O)n1-c1ccc(Br)cc1	-5%	-3%	0%	-2%	5%	2%
CC(=O)c1c(C)[nH]c(C(=O)Nc2nccs2)c1C	13µM*	?	?	2.8µM*	24µM*	?
C=CCNC(=S)NC(=O)c1oc2ccccc2c1C	?	?	?	4µM*	9.5µM*	?
COC(=O)c1ccccc1NC(=O)COC(=O)[C@H](C)NC(N)=O	/	-6%	0%	3%	3%	2%
COC(=O)c1ccc(CN2CCN(CC=C(C)C)C(CCO)C2)cc1 (stereo unspecified)	/	10%	2%	-2%	17µM*	-1%
O=C(C1=C[C@@H](c2ccccc2)C[C@@H](OCc2ccc(CO)cc2)O1)N1CCN(Cc2ccc3c(c2)OCO3)CC1	/	15µM*	-12%	0%	0%	2%
Nc1nccc(-c2ccc(-n3cnc4ccccc43)cc2)n1	23%	7.3µM*	-18%	-30%	-18%	13%
COc1ccc(N=Cc2sc(O)c3ccccc23)cc1	2.8µM*	?	16%	1.6µM*	3.8µM*	?
O=C(COc1ccc(Cl)cc1)N1CCCCCCC1	/	7%	1%	19%	-16%	17%
O=C(/C=C/c1ccccc1)c1ccc2c(c1)OCCCCO2	?	?	?	1.1µM*	0.38µM*	1µM*
Cc1cccc(CCNC(=O)C2CCCN(c3ncnc4c3nc3n4CCCCC3)C2)c1 (stereo unspecified)	/	?	-9%	0%	4%	-6%
COc1ccc(-c2nc3n(c2C)Cc2ccccc2-3)cc1	/	?	13µM*	?	2.4µM*	2.5µM*
Cc1ccc(NC(=O)CCCSc2nc3ccccc3[nH]2)cc1	-20%	-23%	0%	1%	?	-1%
